Only some compounds are listed: those with a hit (about 2.2% of all), similar ones and a draw of the others.
Ba/F3 V617F tox: loss of viability in JAK2V617F-driven Ba/F3 cells | 1.1% of 220,000 active | Ba/F3 EpoR-JAK2V617F viability, ATP luminescence | inhibition, % at 5.6 µM;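 active means inhibition above the campaign mean plus 3 SD over all tested compounds, cut at about 24% in these data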;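 further: cytokine-independent growth of Ba/F3 cells driven by EpoR plus mutant JAK2; 0% = DMSO-treated cells and 100% = JAK inhibitor I control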
BaF3 tox: counter-screen for JAK2V617F inhibitors: parental Ba/F3 viability inhibitors; CellTiter-Glo ATP luminescence; inhibition, % at 5.6 µM; 1.1% of 220,000 active; AID 1486;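 active means inhibition above a per-campaign cutoff, the mean inhibition of all tested compounds plus 3 SD, cut at about 27% in these data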;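 further: 0% = DMSO wells and 100% = JAK Inhibitor I control wells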
IEC-6 tox: IEC-6 cytotoxicity, counter-screen for KLF5 inhibitors. luminescence viability. inhibition, % at 5 µM. 0.78% of 290,000 active. AID 1825; in the data active means inhibition above about 22%;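 further: 0% = plate median of test compound wells and 100% = cytotoxic reference compound wells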
KLF5 inhibitor: suppresses KLF5 promoter-driven expression. inhibition, % at 5 µM. AID 1700. DLD-1 KLF5 promoter-luciferase reporter, luminescence. 0.23% of 290,000 active;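 active means inhibition above a per-plate limit of that plate's mean compound inhibition plus 3 SD, cut at about 60% in these data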;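 further: 0% = DMSO wells and 100% = LY294002 at 200 µM; higher means less KLF5 promoter-driven luciferase light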
APP 5UTR inh: APP translation inhibition | SH-SY5Y APP 5'UTR-luciferase reporter, luminescence | inhibition, % at 2 µM | 0.82% of 190,000 active | AID 1285;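 active means inhibition above a set limit, derived from the sample mean plus 3 SD, cut at about 45% in these data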
aSyn 5UTR inh: 5' untranslated region of α-synuclein, MLPCN primary screen; alpha-synuclein 5'UTR reporter, inhibitor activity; inhibition, % (tested at 7.5 µM); 0.82% of 300,000 active; AID 1813; in the data active means inhibition above about 60%;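 further: H4 neuroglioblastoma cells stably carrying SNCA 5'UTR luciferase fusion; 0% = DMSO wells and 100% = positive control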
* hit, by the source's call; / = not tested or not shown.

SMILES	Ba/F3 V617F tox	BaF3 tox	IEC-6 tox	KLF5 inhibitor	APP 5UTR inh	aSyn 5UTR inh
COc1cc2c3nnc(-c4ccc(F)cc4)c-3cn(Cc3ccccc3F)c2cc1OC	0.9	3.8	-2.5	-14.5	52.9*	/
CC(=O)Nc1nc2ccccc2n1Cc1ccccc1Cl	0.0	-6.9	17.0	-42.0	/	86.6*
COc1ccccc1CCNC(=O)CCn1c(=O)c2cccn2c2ccc(F)cc21	/	/	-2.8	-11.0	/	3.6
CCC(C)Nc1nc(N)c([N+](=O)[O-])c(NC2CCCCC2)n1 (stereo not drawn)	/	/	9.7	-4.4	/	102.2*
O=C1CCCc2ccccc2N1Cc1ccc(F)cc1	0.1	6.2	-1.7	7.7	1.5	-11.5
COc1ccc(CNC(=S)Nc2cc(C)ccc2C)cc1	-1.9	4.1	-1.5	-18.5	70.5*	21.0
CC(C)(C)c1ccc(C(O)CCCN2CCC(C(O)(c3ccccc3)c3ccccc3)CC2)cc1 (stereo not drawn)	11.3	12.6	2.7	-3.3	26.0	111.1*
CC1(C)CC(Nc2ccc(Nc3ccccc3)cc2)CC(C)(C)N1	77.0*	29.4*	0.2	-3.1	/	22.0
Cc1cc(C)c(S(=O)(=O)NCc2ccncc2)c(C)c1	24.3*	34.0*	6.4	1.4	11.7	18.3
O=C(c1ccc(Cl)cc1)C(CN1CCCC1)c1ccccc1 (stereo not drawn)	/	/	14.2	-47.6	/	-155.3
Brc1ccc2c(c1)OCCOCCOc1cc(Br)ccc1OCCOCCOCCO2	1.6	0.1	3.2	6.3	9.4	72.7*
Cc1ccc(Nc2nnc(C)c3ccccc23)c(C)c1	/	/	/	/	/	3.8
CCC1CCCCN1S(=O)(=O)c1ccc(NC(=O)c2ccncc2)cc1 (stereo not drawn)	/	/	7.0	-25.1	/	-26.7
Cc1cc(-n2c(C)cc(C(=O)CSc3ncnc4ccccc34)c2C)no1	43.8*	51.1*	4.7	-7.0	3.6	-40.4
Cc1ccc(C[n+]2cc(-c3ccc(Cl)cc3)n3c2CCC3)cc1	76.3*	71.9*	4.3	23.5	/	/
CC(Oc1ccc(Cl)cc1Cl)c1nc(-c2ccc(NC(=O)c3cccnc3)cc2)no1 (stereo not drawn)	1.7	2.3	-1.9	-8.1	-6.1	91.6*
Cc1cccc(Nc2ccc([N+](=O)[O-])cn2)c1	/	/	3.4	-113.9	/	-87.2
Fc1ccc2[nH]c3c(N4CCN(c5ccccc5)CC4)ncnc3c2c1	-3.3	8.3	-7.8	-41.6	6.1	7.7
COC(=O)c1scc2c(=O)cc(C(F)(F)F)[nH]c12	2.7	0.5	2.1	0.6	/	-13.3
Cc1ccccc1OCCn1c(=S)[nH]c2c(N)ncnc21	/	/	2.1	-0.7	/	3.4
C=CCn1c(C)cc(C(=O)CN2NS(=O)(=O)c3ccccc3C2=O)c1C	4.4	16.6	-1.7	-87.9	84.6*	-31.9
O=C(c1ccc(-c2nc3ccccc3s2)s1)N1CCOCC1	2.2	6.6	9.1	56.7	-65.1	100.4*
COc1ccc(C(=O)Nn2c(SCC(=O)NC3CCCCC3)nc3ccccc3c2=O)cc1	-0.6	5.7	-0.6	12.9	-109.9	5.4
O=C(Nc1cccc(F)c1)c1ccc(S(=O)(=O)N2CCCCC2)cc1	/	/	-1.6	-10.4	/	-2.2
COc1ccc(C(=O)Nc2cc(C)on2)c(OC)c1	/	/	0.0	-187.3	/	-141.2
SMILES	Ba/F3 V617F tox	BaF3 tox	IEC-6 tox	KLF5 inhibitor	APP 5UTR inh	aSyn 5UTR inh
O=c1c2ccc(Cl)cc2nc(-c2cccc(C(F)(F)F)c2)n1O	59.7*	56.2*	-6.2	40.5	-5.3	77.5*
O=C(C1CC1)N1CCN(c2ccc([N+](=O)[O-])cc2-n2cccc2)CC1	1.4	1.2	5.6	-12.6	/	-20.7
O=C(COC(=O)CNC(=O)c1ccccc1F)NCCC1=CCCCC1	-1.1	5.2	-4.2	-12.0	5.2	8.0
COc1cccc(-c2nnc3n2N=C(c2cc(OC)ccc2OC)CS3)c1	-1.1	0.1	-3.9	-7.8	-8.8	29.5
CC(C)c1ccc2c(c1)CCC1C(C)(CN)CCCC21C (stereo not drawn)	96.4*	79.4*	-1.8	-18.6	/	96.7*
O=C(Nc1ccc(CN2CCOCC2)cc1)c1cc2ccccn2n1	2.9	1.4	6.9	-54.6	-86.1	71.7*
CC1CCCCN1c1ncnc(N)c1[N+](=O)[O-] (stereo not drawn)	0.3	-3.8	-2.5	-4.6	-0.4	15.1

Screens as filed in PubChem BioAssay.
